# Measurements published in PubChem BioAssay AID1347417 (National Center for Advancing Translational Sciences (NCATS), 2020).
# Screen size: about 120,000 compounds; about 5,300 (4.4%) were called active. Not shown: some 22% with an inconclusive outcome. Shown is part of a subset that was picked to be rich in actives. Unmarked numbers belong to inactive results. The call rests on the fitted dose curve; in most records, active means well fitted inhibition curve with a large enough effect; inconclusive means small, poorly fitted or top-dose-only effect; inactive means no such curve, though single readings can be large or run the other way.
# Test: qHTS Primary assay for Inhibitors of Plasmodium falciparum Dd2 growth in vitro; further: nearly all actives have a fitted effect of over 65% in size;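 on activity, negative = inhibition: plate controls were DMSO vehicle for no effect and reference drug for full effect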
# Settings: P. falciparum Dd2 growth, SYBR Green, 72 h; series mostly up to 28.9 µM; activity, negative = inhibition: at the top concentration
# Source text: Malaria, a parasitic disease spread to humans through the bite of a Plasmodium infected Anopheles mosquito, continues to be a global health burden affecting millions of people, with an estimated 228 million cases and 405,000 deaths in 2018. Concerns about safety and limitations of current antimalarial treatments strongly emphasize the need to develop new therapeutic options. The scarce number of chemotypes and validated drug targets with efficacy against the liver stage, have hindered development of new antimalarials. To address this, a chemoprophylactic drug discovery effort was conducted through a combined phenotypic high-throughput asexual blood stage and liver stage screen, providing a robust foundation to identify liver-stage active lead chemotypes. Compounds were initially screened against Plasmodium falciparum Dd2 strain parasites using a in vitro SYBRGreen-1 based 72 hr proliferation assay to identify novel chemotypes to advance to liver stage assays. NIH/NCATS Early Translation Branch Assay Submitter (PI): Anton Simeonov Ph.D.
# Malaria-vivax Assay Protocol: PROTOCOL TABLE (as described by Inglese et al., 2007) SEQUENCE No. (e.g., 1, 2, 3, etc.); […] (e.g., Cells, Incubation, Reagent, etc.); VALUE; DESCRIPTION SEQUENCE, Parameter, Description 1; Reagent; 3 uL complete malaria growth medium, 1536 TC treated Black clear bottom plate 2; Controls; 23 nL positive control artesunate (300 nM final) to column 1; Neutral control DMSO to columns 2-4 3; Compound; 23 nL of compounds in dose response concentration (29 uM to 0.5 nM final) 4; Reagent; 5 uL malaria infected red blood cells (2.5% hematocrit final, 0.3% parasitemia 5; Time; 72 hours at 37C (5% O2, 5% CO2, 90% N2; 95% Rh) 6; Reagent; 2 uL lysis buffer/SYBRGreen-1, 25 sec shake immediately following dispense 7; Time; ~16 hours at 37C (5% O2, 5% CO2, 90% N2; 95% Rh) 8; Detector; EnVision (PerkinElmer) bottom read at 485/14nm excitation and 535/25 nm emission NOTES (numbers refer to sequence above): 1; Complete Malaria Growth Media: 1X RPMI-1640 w/L-glutamine, 5.5g/L Albumax II, 367 uM Hypoxanthine, 25 mM HEPES, 0.25% Sodium Bicarbonate, 35 uM Gentamicin sulfate 2; Controls were added using the Kalypsis Pintool (Wako USA) equipped with 1536 pinhead 3; Compounds were added in a 7-point, titration with a high final concentration of 29 uM by Pintool from seven inter-plate titrations of library plates and two DMSO control plates at the beginning and end (see Yasgar et al., 2008). 4; Red blood cells infected with Plasmodium falciparum Dd2 parasites were used. 6; Lysis buffer: 20 mM Tris-HCl, 10 mM EDTA, 0.16% Saponin, 1.6% Triton-X, 10X SYBR Green. REFERENCE: Inglese J, Shamu CE, Guy RK. 2007. Reporting data from high-throughput screening of small-molecule libraries. Nat Chem Biol. doi:10.1038/nchembio0807-438 Yasgar A, Shinn P, Jadhav A, Auld D, Michael S, Zheng W, Austin CP, Inglese J, Simeonov A. 2008. Compound Management for Quantitative High-Throughput Screening. J Lab Autom 13:79-89. doi:10.1016/j.jala.2007.12.004
# Potency means the concentration at half of the fitted maximal effect.
SMILES,"activity, negative = inhibition",outcome,Potency
O=C(N[C@@H]1CN[C@H](CO)C1)c1ccncc1,21.8% (inactive),–,–
CN1c2cc(C(=O)Nc3ccc(F)c(F)c3)ccc2C(=O)N2CCCCCC21 (stereo not given),-20.7% (inactive),–,–
Cn1nc2n(c1=O)CCN(C(=O)C1CC=CCC1)CC2 (stereo not given),–,inactive,–
Cc1c(NS(=O)(=O)c2ccc(Cl)cc2)c(=O)n(-c2ccccc2)n1C,39.5% (inactive),–,–
O=C(NCc1ccc(Cl)nc1)c1cnn2c1CN([S+](=O)([O-])c1cccc(C(F)(F)F)c1)CC2,70.5% (inactive),–,–
O=C(CSc1nccn1-c1ccc(F)cc1)Nc1cccc2ccccc12,–,inactive,–
CCc1cccc(-n2nnnc2N2CCN(C(=O)Nc3ccc(C)c(OC)c3)CC2)c1,-18.1% (inactive),–,–
O=C(c1cnccn1)N1CC2CC(C1)[C@H]1CCCC(=O)N1C2 (stereo not given in full),-6.56% (inactive),–,–
Cc1ncsc1C1N(C2CCN(C(=O)c3ccncc3)CC2)C(=O)C12CCCC2 (stereo not given),-4.33% (inactive),–,–
O=C1Cc2c(-c3ccc(CO)cc3)n[nH]c2CN1CC1CCOCC1,6.98% [at 44.1 µM] (inactive),–,–
CC(=O)N1CCCC(c2nn(-c3ccccc3)c(=O)[nH]2)C1 (stereo not given),16.5% [at 44.1 µM] (inactive),–,–
Cc1cccc(C)c1-c1nc(C(=O)NCc2ccc(F)cc2)n2ccccc12,-2.3% (inactive),–,–
CCOc1ccc(-c2cc(C)n3nc(C(=O)Nc4ccc(C)c(C)c4)cc3n2)cc1,-17.2% (inactive),–,–
COc1ccccc1CN1CC[C@H](CNC(C)=O)[C@H](N(C)C)C1,-2.3% (inactive),–,–
CCOc1ccc(C(=O)N2CCCN(C(=O)C3CC3)c3ccccc32)cc1,–,inactive; activator; fitted 1.7783 uM,–
CN(CC(=O)N1CCCC(Cc2nncn2-c2ccccc2)C1)S(=O)(=O)c1cccs1 (stereo not given),–,inactive,–
Cc1nc2ncccn2c1C(=O)N[C@@H]1CCOC[C@H]1Oc1ccccn1,-3.97% (inactive),–,–
c1ccc(CN2CCNc3cc(NCc4cccnc4)ncc3C2)cc1,–,inactive [at 44.1 µM],–
O=C(CC1CCCC1)N1CCOc2ccc(CN3CCc4ccccc4C3)cc2C1,–,–,5.01 µM (active)
CCOC(=O)c1c(C)oc2nc(C)nc(N(CC(C)C)CC(C)C)c12,–,–,10 µM (active)
COc1cc2c(=O)c(S(=O)(=O)c3ccc(C(C)C)cc3)cn(Cc3ccccc3C)c2cc1OC,–,–,8.91 µM (active)
COc1ccc(-c2noc(-c3cccn3CC(=O)Nc3cc(Cl)ccc3OC)n2)cc1F,–,–,3.98 µM (active)
COc1ccc(C2CC(=O)N(Cc3ccccc3C)c3c2c(C)nn3-c2nc(C)cc(C)n2)c(OC)c1 (stereo not given),–,–,10 µM (active)
COc1ccc(Nc2ncc3c(n2)CCN(C(=O)OC(C)(C)C)C3)cc1,–,–,5.62 µM (active)
Cc1nn(CCC#N)c(C)c1[C@@H]1C=C[C@@H](NS(=O)(=O)c2ccccc2)C1,–,inactive [at 44.1 µM],–

SMILES,"activity, negative = inhibition",outcome,Potency
Oc1ccccc1CN1C[C@H](O)C[C@H]1c1nc(Cc2ccc(F)cc2Cl)no1,–,inactive [at 44.1 µM],–
CC(C)CN1CCOC[C@H](Oc2ccc(S(C)(=O)=O)cc2)C1,-22.7% [at 44.1 µM] (inactive),–,–
Cc1cccnc1NC(=O)C1c2ccccc2C(=O)N(C2CCCC2)C12CCCC2 (stereo not given),-16.7% (inactive),–,–
CCOc1ccccc1CNC(=O)c1ccc2c(c1)nc1n2CCC(C)C1 (stereo not given),-12.9% (inactive),–,–
COc1cc(C)ccc1OCCSc1nc2ccc(NC(=O)c3ccc(C)cc3)cc2s1,-22.7% (inactive),–,–
Cn1nnnc1SCCCNCc1cccc(OCc2ccc(Cl)cc2)c1,–,–,12.6 µM (active)
COc1ccc(-c2cc(N3CCCN(C(=O)c4ccc(OC)cc4C)CC3)n[nH]2)cc1,-0.81% (inactive),–,–
O=C(O)c1c(CNCc2cccc(F)c2)c2ccccc2n1Cc1ccccc1,–,inactive,–
Cc1c(C(=O)N(C)C)sc2c1c(=O)n(-c1ccc(F)cc1)c(=O)n2CC(=O)N(C)c1ccccc1,62.2% (inactive),–,–
CCOc1ccc(NC(=O)CN2CCN(CC(=O)Nc3ccc(OC)cc3)CC2)cc1,–,inactive,–
Cc1ccccc1OCCSc1nc2ccc(NC(=O)c3ccco3)cc2s1,–,–,2.24 µM (active)
CN(C)c1ccc(NC(=O)Cn2nc3n(c2=O)CCCCC3)cc1,32.9% (inactive),–,–
CCN(CCCNC(=O)Cn1ncc2c([nH]c3ccccc32)c1=O)c1cccc(C)c1,-14.7% (inactive),–,–
Cc1ccccc1-c1ccc(C(=O)NCCCn2ccnc2C(C)C)cn1,-12.5% (inactive),–,–
O=C1CC(NCc2ccoc2)CN1CCc1cccc(Cl)c1 (stereo not given),–,–,10 µM (active)
CC(C)OC(=O)c1ccc(NC(=O)Cn2nc3c(cc2=O)CCCCC3)cc1,-15.3% (inactive),–,–
CCCn1c2ccccc2c2cnn(CC(=O)NCC3CCN(Cc4ccc(C)cc4)CC3)c(=O)c21,-18.4% (inactive),–,–
Cc1cccc(-n2ncc(C(=O)N3CCc4ccccc4C3)c2C2CCN(C(=O)OC(C)(C)C)CC2)c1,-23% (inactive),–,–
O=C(c1ccccc1)N1Cc2ccccc2NC(=O)C12CCNCC2,11.4% (inactive),–,–
Cc1ccc([C@@H]2CN(C(=O)c3ccco3)[C@@H]3C4CCN(CC4)[C@@H]32)cc1,-27.6% (inactive),–,–
CC1=C[C@@H](CN(CC2CC2)CC2CC2)[C@H](C(C)C)C[C@H]1Cc1nc2c(C)cccc2[nH]1,–,–,7.08 µM (active)
Cc1nn(-c2ccccc2)c(C)c1[C@@H]1C=C[C@@H](NC(=O)c2ccc3c(c2)OCO3)C1,-0.301% [at 44.1 µM],–,–
Cc1noc2c(N3CC[S+](=O)([O-])CC3)cc(-c3ccc(Cl)cc3)nc12,–,inactive [at 44.1 µM],–
COC(=O)[C@@H]1Cc2c([nH]c3ccccc23)[C@H]2C[C@@H](NCCN3CCOCC3)C[C@@H](c3ccccc3F)N21,-10.2% (inactive),–,–
COc1ccc(CNC(=O)N2CCCCC2c2noc(COCC3CC3)n2)cc1 (stereo not given),-6.85% (inactive),–,–
